Results reported in PubChem BioAssay (NCI).
The panel holds about 79,000 compounds, 15% with a hit somewhere; the sample as a whole holds those more often. A number with no mark means an inactive call. Active and inactive are the calls of the source. Cut-off read from the data, not from the text of the source: active = growth inhibition above about 70%; inactive = the rest.

How the values were obtained:
[1] = NCI Yeast Anticancer Drug Screen. Data for the rad50 strain (AID 155);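 note: 0% = growth of vehicle-only cultures of the same strain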; conditions: S. cerevisiae rad50 strain growth inhibition; at 50.0 µM; stronger effect = higher value
Procedure, shortened: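 DNA repair mutant yeast, compound exposure, growth read-out; inhibition is taken relative to vehicle.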

[2] = NCI Yeast Anticancer Drug Screen. Data for the mec2-1 strain (AID 157); conditions: S. cerevisiae mec2-1 strain, at 50.0 µM, stronger effect = higher value
Procedure, shortened: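 Mutant yeast (mec2-1) grown with compound; growth inhibition relative to vehicle control reported.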

[3] = NCI Yeast Anticancer Drug Screen. Data for the sgs1 mgt1 strain (AID 161);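 note: 0% = growth of cultures given vehicle only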; conditions: S. cerevisiae sgs1 mgt1 strain, at 50.0 µM, stronger effect = higher value
Procedure, shortened: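 Percent growth inhibition was derived by comparing compound-exposed mutant yeast with vehicle-exposed cultures. The strain carries alterations in DNA damage repair.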

[4] = NCI Yeast Anticancer Drug Screen. Data for the cln2 rad14 strain (AID 165);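 note: 0% = growth equal to vehicle treated cultures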; conditions: S. cerevisiae cln2 rad14 strain, at 50.0 µM, stronger effect = higher value
Procedure, shortened: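 Readout is yeast growth inhibition versus vehicle-treated controls, using a strain with cln2 and rad14 alterations exposed to compound.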

[5] = NCI Yeast Anticancer Drug Screen. Data for the bub3 strain (AID 167); conditions: S. cerevisiae bub3 mutant strain, at 50.0 µM, stronger effect = higher value
Procedure, shortened: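 In this screen, a yeast mutant lacking normal mitotic checkpoint function is challenged with compound. Relative growth versus vehicle gives the inhibition value.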

[6] = NCI Yeast Anticancer Drug Screen. Data for the mlh1 rad18 strain (AID 175); conditions: S. cerevisiae mlh1 rad18 strain growth inhibition; at 50.0 µM; stronger effect = higher value
Procedure, shortened: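 Genetically defined yeast (DNA repair-deficient) exposed to compounds; growth inhibition determined relative to vehicle.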

| Compound | growth inhibition [1] | growth inhibition [2] | growth inhibition [3] | growth inhibition [4] | growth inhibition [5] | growth inhibition [6] |
| --- | --- | --- | --- | --- | --- | --- |
| [C-]#[O+].[C-]#[O+].[C-]#[O+].[Cr].c1ccc(P(CC[PH+](CC[PH+](CC[PH+](c2ccccc2)c2ccccc2)c2ccccc2)c2ccccc2)c2ccccc2)cc1 (centres undefined) | 36.3% | 13.6% | 41.5% | 18.6% | 33.8% | 37.8% |
| Oc1cccc(/C=N\NC(=S)NC2CN3CCC2CC3)c1 (centres undefined) | 2.85% | -5.9% | -5.85% | -4.45% | 7.1% | -12.8% |
| CC(C)(C#N)O[N+](=O)[O-] | 0.1% | 7.3% | -4.7% | -16.8% | -0.7% | 0.2% |
| CN(C)C(=O)Sc1cc(Cl)c(S(=O)(=O)F)cc1Cl | 9.45% | 6.8% | 10.7% | 8.9% | 3.35% | 14.9% |
| O=P(Oc1ccccc1)(N1CCCC1)N1CCCC1 | 27.9% | 18.4% | 11.9% | 18.1% | 36.5% | 8.15% |
| O=C1NC(=S)NC(=O)C1=Cc1cc2c(cc1[N+](=O)[O-])OCO2 | 0.45% | -4.2% | 4.4% | 15.1% | 7.95% | -7.8% |
| O=NN(Cc1ccccc1)Cc1ccccc1 | 2.55% | 0.1% | 3.1% | 0.5% | 8.6% | 21.4% |
| O=P(Oc1ccccc1)(Oc1ccccc1)Oc1c(Cl)c(Cl)c(O)c(Cl)c1Cl | 23.6% | 10% | 38.9% | 19.1% | -16.4% | 2.35% |
| C[C@]12CCC(=O)C=C1CC[C@@H]1[C@@H]2CC[C@]2(C)C(=O)[C@H](n3ccnc3)C[C@@H]12 | -1.35% | 2.45% | 0.9% | 3.2% | -1.2% | 5.65% |
| CCCCCCNC1C=CCC1 (centres undefined) | -5.75% | -2.55% | -10.9% | -15.6% | 5.15% | 4.25% |
| O=c1n(CC2CS2)c2ccccc2n1CC1CS1 (centres undefined) | 42% | -0.6% | 4.9% | -30.4% | -11.1% | -5.3% |
| CCOC(=O)C(C#N)c1ccccc1 (centres undefined) | 22.3% | 19.1% | 18% | 14.1% | -9.55% | 43.4% |
| C#CC(C)N1CCC2(CC1)C(=O)NCN2c1ccccc1 (centres undefined) | -19.3% | -6.1% | -15.7% | -2.85% | -4.05% | 0.65% |
| CCC1(CNC(=O)CN)C(=O)NC(=O)NC1=O | -14.8% | -0.85% | -4.4% | 27.4% | 2.7% | 21.6% |
| CCOP(=S)(OCC)Oc1cnn(C)c(=S)c1Cl | 12.8% | -18.6% | -0.85% | 10.3% | -4.85% | 8.05% |
| CN1CCN(C)C1=Nc1ccccc1/C=C/C=C1C(=O)N(C)C(=O)N(C)C1=O | 2.7% | 8.5% | 12.8% | 12.2% | -1.2% | 14.8% |
| Cc1cc[n+](CCc2ccccc2)cc1 | 7.95% | 15.1% | 15.2% | -8.35% | 8.75% | 9.6% |

| Compound | growth inhibition [1] | growth inhibition [2] | growth inhibition [3] | growth inhibition [4] | growth inhibition [5] | growth inhibition [6] |
| --- | --- | --- | --- | --- | --- | --- |
| CC(N)Cc1c[nH]c2ccccc12 (centres undefined) | 2.9% | -22.2% | 1.1% | 20.6% | -1.75% | 12.8% |
| [C-]#[O+].[C-]#[O+].[Ir].[O-]c1cccc2cccnc12 | -19.2% | -27.6% | -4.6% | 12.7% | -13.2% | -4.8% |
| Cc1cc(C)c(O)c(CN2CCCCC2)c1 | 4.35% | 13.1% | 32.8% | -4% | 19.6% | 14.5% |
| CC[C@@H](C)C(=O)O[C@H]1[C@H](O)[C@H]2[C@@H](CN3C[C@@H](C)CC[C@H]3[C@@]2(C)O)[C@@H]2C[C@]34O[C@]5(O)[C@@H](OC(=O)[C@@](C)(O)CC)CC[C@@]3(C)[C@@H]5[C@@H](OC(C)=O)[C@@H](OC(C)=O)[C@H]4[C@@]21O | 11.8% | -15.3% | 0.75% | -4.3% | 8.75% | 7.35% |
| CC(C)c1cc2c(c(O)c1O)[C@@]1(C(=O)O)CCCC(C)(C)[C@@H]1CC2 | 91.8% (active) | 93.5% (active) | 93.3% (active) | 92% (active) | 92.3% (active) | 92.3% (active) |
| O=C([O-])C(=O)[O-].[Co+3].[NH2-].[NH2-].[NH2-].[NH2-].[O-][Cl+3]([O-])([O-])O | 18.5% | 21.9% | 13.2% | 15.7% | 18.1% | 36.8% |
| C/C(CCl)=N/NC1=NC(C)(CCC2(C)N=C(N/N=C(/C)CCl)SP2(=O)NC23CC4CC(CC(C4)C2)C3)P(=O)(NC23CC4CC(CC(C4)C2)C3)S1 (centres undefined) | -9.25% | 1.15% | 16.8% | -21.8% | -19.5% | -28.8% |
| O=C(O)c1cc([N+](=O)[O-])cc([N+](=O)[O-])c1 | -3% | 1.3% | 2.75% | -34.2% | -30.9% | 43.2% |
| CCOC(=O)/C(C#N)=C(/SC)N1CC1 | 1.9% | 12% | 1.4% | -7.2% | 6.8% | -2% |
| Cc1ccc([NH-])c([NH-])c1.[Cl][Pt+2][Cl] | 22.1% | 0.25% | 30.4% | 12.3% | -2.85% | 13.7% |
| CC(C)(C)OO | 5.35% | 7.05% | 0.95% | -0.6% | 22.4% | -17% |
| C#[C][Sn]([CH2]CCC)([CH2]CCC)[CH2]CCC | 99% (active) | 99.5% (active) | 99.2% (active) | 99.1% (active) | 99.3% (active) | 99.2% (active) |
| Nn1cnnc1 | -12.9% | -7.95% | -9.7% | -9.35% | -3.05% | -16.2% |
| O=C(NC(CCS(=O)(=O)NCc1ccc(S(=O)(=O)F)cc1)C(=O)OCc1ccccc1)OCc1ccccc1 (centres undefined) | 26.8% | 5.7% | 16.6% | 15.4% | 0.2% | 29.9% |
| CCC(C#N)N1CC1 (centres undefined) | -7.05% | 12.7% | -6.4% | 18.1% | -4.35% | 6% |
| O=C1NC(=O)C(=C/C=C/c2ccccc2)C(=O)N1 | 34.2% | -3.5% | 18.6% | 16.4% | 10.5% | -2.25% |
| CCCCN(CCCC)C(=O)C1C=C2c3cccc4[nH]cc(c34)CC2N(C)C1 (centres undefined) | -0.85% | -1.3% | -11.2% | -13.2% | 6.65% | 37.4% |
